PubChem BioAssay AID1159580 (chemical genetic matrix, 2015)
In all, about 5,500 compounds went through this assay and about 2,000 (36%) were called active. Inconclusive results (about 18%) are left out. No stated cut-off is given here; in the data, active means normalized growth mostly below about 0.91 (no sharp cut-off); inconclusive means no clear call, values can overlap the other calls; inactive means mostly above about 0.92. Some of the results follow.

Assay: chemical genetic growth profiling, strain panel (AID 1159580);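 further: tested at 20 µM; growth read once vehicle control cultures reached saturation at 30 °C; 1 = growth at the plate median or of vehicle wells; lower values mean less growth of the strain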
Conditions: growth OD

Measured: normalized growth

CCOC(=O)[C@H](CCc1ccccc1)N[C@@H](C)C(=O)N1Cc2ccccc2C[C@H]1C(=O)O
inactive: S. cerevisiae deletion strains, locus YJR043C, strain POL32, hits give low values 1.02 | S. cerevisiae deletion strains, locus YJR066W, strain TOR1, hits give low values 0.98 | S. cerevisiae deletion strains, locus YKL009W, strain mrt4, hits give low values 0.994 | S. cerevisiae deletion strains, locus YKL068W, hits give low values 1 | S. cerevisiae deletion strains, locus YKL085W, strain MDH1 (second series), hits give low values 1.01 | S. cerevisiae deletion strains, locus YKL085W, strain MDH1, hits give low values 1.01 | S. cerevisiae deletion strains, locus YKL160W, strain elf1, hits give low values 0.975 | S. cerevisiae deletion strains, locus YKL190W, strain CNB1, hits give low values 1.01 | S. cerevisiae deletion strains, locus YKR001C, strain vps1, hits give low values 0.986 | S. cerevisiae deletion strains, locus YKR026C, strain gcn3, hits give low values 0.994 | S. cerevisiae deletion strains, locus YKR091W, strain srl3, hits give low values 1 | S. cerevisiae deletion strains, locus YLL001W, strain dnm1, hits give low values 0.998 | S. cerevisiae deletion strains, locus YLL026W, hits give low values 1.01 | S. cerevisiae deletion strains, locus YLL041C, strain sdh2, hits give low values 0.998 | S. cerevisiae deletion strains, locus YLR027C, strain aat2, hits give low values 0.994 | S. cerevisiae deletion strains, locus YLR039C, strain RIC1, hits give low values 1.05 | S. cerevisiae deletion strains, locus YLR058C, strain SHM2, hits give low values 1.01 | S. cerevisiae deletion strains, locus YLR102C, strain apc9, hits give low values 1.01 | S. cerevisiae deletion strains, locus YLR113W, strain HOG1, hits give low values 0.963 | S. cerevisiae deletion strains, locus YLR221C, strain rsa3, hits give low values 1.02 | S. cerevisiae deletion strains, locus YLR258W, strain gsy2, hits give low values 0.999 | S. cerevisiae deletion strains, locus YLR262C, strain YPT6 (second series), hits give low values 0.995 | S. cerevisiae deletion strains, locus YLR262C, strain YPT6, hits give low values 1.07 | S. cerevisiae deletion strains, locus YLR268W, strain sec22, hits give low values 1 | S. cerevisiae deletion strains, locus YLR320W, strain mms22, hits give low values 0.996 | S. cerevisiae deletion strains, locus YLR330W, strain CHS5, hits give low values 1 | S. cerevisiae deletion strains, locus YLR342W, strain FKS1 (second series), hits give low values 1.02 | S. cerevisiae deletion strains, locus YLR342W, strain FKS1, hits give low values 1.02 | S. cerevisiae deletion strains, locus YLR357W, strain rsc2, hits give low values 0.975 | S. cerevisiae deletion strains, locus YLR370C, strain arc18, hits give low values 0.985 | S. cerevisiae deletion strains, locus YLR371W, strain rom2, hits give low values 1.01 | S. cerevisiae deletion strains, locus YLR384C, strain iki3, hits give low values 1.01 | S. cerevisiae deletion strains, locus YLR418C, strain cdc73, hits give low values 1 | S. cerevisiae deletion strains, locus YML016C, strain PPZ1, hits give low values 1 | S. cerevisiae deletion strains, locus YML032C, strain rad52, hits give low values 1 | S. cerevisiae deletion strains, locus YML120C, strain ndi1, hits give low values 0.996 | S. cerevisiae deletion strains, locus YML124C, strain tub3, hits give low values 1.01 | S. cerevisiae deletion strains, locus YMR058W, strain fet3, hits give low values 1.01 | S. cerevisiae deletion strains, locus YMR078C, strain ctf18, hits give low values 1 | S. cerevisiae deletion strains, locus YMR125W, strain sto1, hits give low values 0.989 | S. cerevisiae deletion strains, locus YMR129W, hits give low values 0.989 | S. cerevisiae deletion strains, locus YMR205C, strain PFK2, hits give low values 1 | S. cerevisiae deletion strains, locus YMR223W, strain ubp8, hits give low values 1.02 | S. cerevisiae deletion strains, locus YMR231W, strain pep5, hits give low values 0.999 | S. cerevisiae deletion strains, locus YMR307W, strain GAS1, hits give low values 0.979 | S. cerevisiae deletion strains, locus YNL067W, strain RPL9B, hits give low values 0.995 | S. cerevisiae deletion strains, locus YNL071W, strain lat1, hits give low values 0.998 | S. cerevisiae deletion strains, locus YNL183C, strain NPR1, hits give low values 0.949 | S. cerevisiae deletion strains, locus YNL209W, strain ssb2, hits give low values 0.994 | S. cerevisiae deletion strains, locus YNL233W, strain BNI4, hits give low values 0.994 | S. cerevisiae deletion strains, locus YNL248C, strain rpa49, hits give low values 0.957 | S. cerevisiae deletion strains, locus YNL250W, strain rad50, hits give low values 1.01 | S. cerevisiae deletion strains, locus YNL271C, strain bni1, hits give low values 1.02 | S. cerevisiae deletion strains, locus YNL298W, strain CLA4, hits give low values 1.01 | S. cerevisiae deletion strains, locus YNL307C, strain MCK1, hits give low values 1.02 | S. cerevisiae deletion strains, locus YNL322C, strain KRE1 (second series), hits give low values 0.996 | S. cerevisiae deletion strains, locus YNL322C, strain KRE1, hits give low values 1.01 | S. cerevisiae deletion strains, locus YNR049C, strain mso1, hits give low values 1 | S. cerevisiae deletion strains, locus YNR052C, strain pop2, hits give low values 1.01 | S. cerevisiae deletion strains, locus YOL006C, strain TOP1, hits give low values 0.987 | S. cerevisiae deletion strains, locus YOL012C, strain htz1 1.52 | S. cerevisiae deletion strains, locus YOL147C, strain pex11, hits give low values 1.01 | S. cerevisiae deletion strains, locus YOR001W, strain rrp6, hits give low values 1.01 | S. cerevisiae deletion strains, locus YOR061W, strain CKA2, hits give low values 1.01 | S. cerevisiae deletion strains, locus YOR069W, strain VPS5, hits give low values 1 | S. cerevisiae deletion strains, locus YOR070C, strain gyp1, hits give low values 1.01 | S. cerevisiae deletion strains, locus YOR080W, strain dia2, hits give low values 1.01 | S. cerevisiae deletion strains, locus YOR083W, strain WHI5, hits give low values 0.963 | S. cerevisiae deletion strains, locus YOR106W, strain vam3, hits give low values 0.989 | S. cerevisiae deletion strains, locus YOR136W, strain idh2, hits give low values 1.01 | S. cerevisiae deletion strains, locus YOR144C, strain elg1, hits give low values 1.01 | S. cerevisiae deletion strains, locus YOR184W, strain ser1, hits give low values 1 | S. cerevisiae deletion strains, locus YOR231W, strain MKK1, hits give low values 0.974 | S. cerevisiae deletion strains, locus YOR265W, strain rbl2, hits give low values 1.02 | S. cerevisiae deletion strains, locus YOR270C, strain vph1, hits give low values 0.853 | S. cerevisiae deletion strains, locus YOR290C, strain snf2, hits give low values 0.972 | S. cerevisiae deletion strains, locus YOR316C, strain cot1, hits give low values 1.02 | S. cerevisiae deletion strains, locus YPL051W, strain arl3, hits give low values 0.995 | S. cerevisiae deletion strains, locus YPL078C, strain atp4, hits give low values 0.98 | S. cerevisiae deletion strains, locus YPL106C, strain sse1, hits give low values 1 | S. cerevisiae deletion strains, locus YPL240C, strain hsp82, hits give low values 1.02 | S. cerevisiae deletion strains, locus YPL241C, strain CIN2, hits give low values 1.01 | S. cerevisiae deletion strains, locus YPL256C, strain CLN2, hits give low values 0.962 | S. cerevisiae deletion strains, locus YPR119W, strain clb2, hits give low values 1 | S. cerevisiae deletion strains, locus YPR141C, strain kar3, hits give low values 1.01 | S. cerevisiae deletion strains, locus YPR163C, strain tif3, hits give low values 1.01 | S. cerevisiae deletion strains, locus YPR167C, strain met16, hits give low values 1.01 | S. cerevisiae deletion strains, strain wtn01, hits give low values 1 | S. cerevisiae strains, strain wild type, hits give low values 1.01
